Here are results for 40 compounds from ChEMBL document CHEMBL3433997, “St. Jude Leishmania screening dataset” (2016).

For the first assay, the target named is Solute carrier family 2, facilitated glucose transporter member 1 (Homo sapiens) (UniProt P11166). Description: ST_JUDE_LEISH: Cytotoxicity at 2uM final concentration against transgenic Leishmania Mexicana promastigotes LmGLUT1 that are glucose transport deficient and complemented with the human glucose transporter GLUT1. Activity is measured by DNA content using SYBR green in vitro. The format is functional.
Solute carrier family 2, facilitated glucose transporter member 1 (Homo sapiens), sequence (P11166 whole entry): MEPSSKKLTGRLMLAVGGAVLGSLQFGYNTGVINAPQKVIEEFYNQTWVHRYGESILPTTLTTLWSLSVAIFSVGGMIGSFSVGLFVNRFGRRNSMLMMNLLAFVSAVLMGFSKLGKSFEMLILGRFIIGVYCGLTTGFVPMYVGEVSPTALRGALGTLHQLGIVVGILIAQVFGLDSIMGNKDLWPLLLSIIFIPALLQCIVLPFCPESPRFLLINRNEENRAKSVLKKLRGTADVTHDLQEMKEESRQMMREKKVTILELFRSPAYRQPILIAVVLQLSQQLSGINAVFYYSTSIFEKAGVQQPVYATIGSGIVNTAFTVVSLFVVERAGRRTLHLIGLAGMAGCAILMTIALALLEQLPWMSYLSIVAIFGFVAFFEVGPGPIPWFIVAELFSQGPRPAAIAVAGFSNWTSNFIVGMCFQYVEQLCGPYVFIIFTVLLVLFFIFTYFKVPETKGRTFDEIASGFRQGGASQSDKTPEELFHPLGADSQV
For the compound `O=C(C1CC1)N1c2ccccc2CCc2ccccc21`, the inhibition is -0.93%.
For the compound `CC1(C)N=C(N)N=C(N)N1c1cccc(I)c1`, the inhibition was 0.23%.
As to `CCC(C)(C)n1c(C)cc2c3c(N)nc(N)nc3ccc21`, the inhibition amounted to 71.7%.
In the case of `CN1CCN(CCCN(Cc2ccc(-c3ccc(CNCc4ccc5c(c4)OCO5)cc3)cc2)C(=O)CCC2CCCC2)CC1`, the inhibition amounted to 4.67%.
Still for that read-out and setting: to `COc1cc(NC(=O)Nc2ccc(Br)cc2C(=O)Nc2ccc(Br)cc2)cc(OC)c1OC` belongs 5.51%; to `Cc1c(C)n(C2CCCCC2)c2ncnc(OC3CCN(CC(=O)N4CCCC4)CC3)c12`, 1.06%; to `O=C(Nc1cccc(N2CCC(NCCCc3ccncc3)CC2)c1)c1cccc(C(F)(F)F)c1`, 3.33%.
Still for that read-out and setting: the same measure for `COc1ccccc1-c1ccc2nnc(SCC(=O)Nc3ccc4c(c3)OCCO4)n2n1`: 4.56%; for `CO/C(=C\C=C\c1cc2cc(Cl)c(Cl)cc2[nH]1)C(=O)NC1CC2CCCC(C1)N2C` (stereo not given): 1.7%; for `CC(C)C[C@H](NC(=O)c1cc(-c2ccc(C(C)(C)C)cc2)no1)C(=O)O.CC(C)C[C@H](NC(=O)c1conc1-c1ccc(C(C)(C)C)cc1)C(=O)O`: 1.21%.
The same measure, in the same setting: to `COc1cccc(CC(=O)N2CCC(n3c(C)nc4ccc(C)cc43)CC2)c1` belongs 1.58%; to `O=C(NCc1cccc(F)c1)Nc1ccc(-c2cccc(-c3nc4cc(F)ccc4[nH]3)c2)cc1`, 1.98%; to `CN(C)CCCSc1ccccc1NC(=O)C=Cc1ccccc1`, 5.73%.
As for `CS(=O)(=O)Nc1cccc(-c2cnc3[nH]cc(-c4ccc(C(=O)O)cc4)c3c2)c1`, the inhibition was found to be 0.37%.
The same measure, in the same setting: the same measure for `O=C(N[C@@H](Cc1ccccc1)C(=O)NCCN1CCCC1)c1ccc(O)c(-c2ccc(Cl)c(Cl)c2)c1`: 7.15%.
As to `COCCNC(=O)c1ccc(OC2CCN(Cc3ccc(F)c(F)c3)CC2)c(Cl)c1`, the inhibition was 0.95%.
On the same count and under the same terms, the same measure for `CCCCN1CCN(CCCNc2c3ccccc3nc3ccccc23)CC1`: 68%; for `COc1ccccc1NC(=O)Nc1cccc(-c2ccc(-c3nc4cc(C(F)(F)F)ccc4[nH]3)cc2)c1`: 2.16%; for `CCNC(=O)c1cc(S(=O)(=O)N2CCN(c3ccccn3)CC2)cs1`: 0.14%.
As for `COc1ccc2nccc([C@@H](O)CN3CCC(NCc4ccc(OC)c(NC=O)c4)CC3)c2c1`, the inhibition was 3.28%.
As for `NCC1CCCN1Cc1ccc(-c2ccc(-c3nc4cc(F)ccc4[nH]3)cc2)cc1` (stereo not given), the inhibition stood at 8.49%.
As to `Cc1cccc2nc(-c3ccc(-c4cccc(CNCCCNS(C)(=O)=O)c4)cc3)[nH]c12`, the inhibition came out at 0.32%.
For the compound `O=C(/C=C/c1ccc2ccccc2c1)NCCCCCN1CCC(c2c[nH]c3ccccc23)CC1`, the inhibition was 3.34%.
For the compound `CC(Oc1ccc(NC(=O)c2cccs2)cc1)C(=O)c1ccc(Cl)cc1` (stereo not given), the inhibition worked out at 11.3%.
Regarding `CN1CCN(CCCN(Cc2cccc(-c3ccc(CNC4CCCC4)cc3)c2)C(=O)CCC2CCCC2)CC1`, the inhibition was found to be 17.4%.
For the compound `CC(=NNC(S)=Nc1ccccc1Cl)c1ccccn1`, the inhibition came to 18.6%.
As for `O=C(Nc1cccc(-c2ccc(NCCCN3CCCC3)nc2)c1)c1ccccc1`, the inhibition turned out to be 5.13%.
Same read-out and setting: the same measure for `CCOc1ncccc1CN1CCC(N2CCc3cc(NC(=O)c4ccco4)ccc32)C1` (stereo not given): 0.43%; for `O=[N+]([O-])c1ccccc1/C=N/Nc1ccnc2ccc(C(F)(F)F)cc12`: -0.59%; for `O=C(Nc1cccc(CN2CCCN(Cc3ccc4c(c3)OCO4)CC2)c1)c1cc2ccccc2s1`: -0.41%.
The same measure, in the same setting: to `CCOC(=O)[C@H](Cc1cccc2ccccc12)NC(=O)[C@H](CCC(=O)OC(C)(C)C)NC(=O)c1ccc(N(C)Cc2cnc3nc(N)nc(N)c3n2)cc1` belongs 3.47%; to `FC(F)(F)c1cccc(CNCC2CCN(Cc3ccc4c(c3)OCO4)CC2)c1`, 9.53%; to `CNS(=O)(=O)c1ccc2c(c1)nc(C1CCN(CC3CCC(NC(=O)/C=C/c4ccc(Cl)c(Cl)c4)CC3)CC1)n2C` (stereo not given), 11.9%.
Same read-out and setting: the same measure for `Cc1cc(C)c(O)c(-c2cc(C(=O)Nc3ccc(S(=O)(=O)N4CC(C)OC(C)C4)cc3)[nH]n2)c1` (stereo not given): 3.1%; for `Nc1ncc(-c2ccc3nccc(-c4ccncc4)c3c2)cc1S(=O)(=O)N1CCOCC1`: 5.11%; for `CCc1ccc(C(=O)NC(=O)c2ccccc2O)cc1`: 3.44%.
Turning to `Cc1cc(CN2CC[C@H](NC(=O)c3ccc(Cl)c(Cl)c3)C2)ccc1OC1CCN(C)C1` (stereo not given in full), the inhibition is -0.24%.
On the same count and under the same terms, the same measure for `CC1CCCCC1N(C)C1CCN(CCCNC(=O)C=Cc2ccc(Cl)cc2Cl)CC1` (stereo not given): -1.12%; for `CCOc1ccc2[nH]c(C)cc(=NN=Cc3ccc(Cl)cc3)c2c1`: -0.27%.
With `O=C(Nc1ccc(OC2CCN(Cc3ccco3)C2)c(Cl)c1)c1ccc2ncccc2c1` (stereo not given), the inhibition stood at 0.4%.

The target of a further assay is Hexose transporter 1 (Plasmodium falciparum) (UniProt O97467). Description: ST_JUDE_LEISH: Cytotoxicity at 2uM final concentration against transgenic Leishmania Mexicana promastigotes LmPfHT that are glucose transport deficient and complemented with the Plasmodium falciparum hexose transporter. Activity is measured by DNA content using SYBR green in vitro. The format is functional.
For the compound `O=C(C1CC1)N1c2ccccc2CCc2ccccc21`, the inhibition was -0.1%.
The same measure, in the same setting: the same measure for `CC1(C)N=C(N)N=C(N)N1c1cccc(I)c1`: -0.04%.
Still for that read-out and setting: the same measure for `CCC(C)(C)n1c(C)cc2c3c(N)nc(N)nc3ccc21`: 77.2%; for `CN1CCN(CCCN(Cc2ccc(-c3ccc(CNCc4ccc5c(c4)OCO5)cc3)cc2)C(=O)CCC2CCCC2)CC1`: 7.78%.
In the case of `COc1cc(NC(=O)Nc2ccc(Br)cc2C(=O)Nc2ccc(Br)cc2)cc(OC)c1OC`, the inhibition was 4.2%.
On the same count and under the same terms, the same measure for `Cc1c(C)n(C2CCCCC2)c2ncnc(OC3CCN(CC(=O)N4CCCC4)CC3)c12`: 3.02%; for `O=C(Nc1cccc(N2CCC(NCCCc3ccncc3)CC2)c1)c1cccc(C(F)(F)F)c1`: 5.68%.
Regarding `COc1ccccc1-c1ccc2nnc(SCC(=O)Nc3ccc4c(c3)OCCO4)n2n1`, the inhibition worked out at 4.26%.
`CO/C(=C\C=C\c1cc2cc(Cl)c(Cl)cc2[nH]1)C(=O)NC1CC2CCCC(C1)N2C` (stereo not given): the inhibition turned out to be 0.66%.
Consider `CC(C)C[C@H](NC(=O)c1cc(-c2ccc(C(C)(C)C)cc2)no1)C(=O)O.CC(C)C[C@H](NC(=O)c1conc1-c1ccc(C(C)(C)C)cc1)C(=O)O`, for which the inhibition was determined as 0.89%.
Turning to `COc1cccc(CC(=O)N2CCC(n3c(C)nc4ccc(C)cc43)CC2)c1`, the inhibition worked out at 1.46%.
For the compound `O=C(NCc1cccc(F)c1)Nc1ccc(-c2cccc(-c3nc4cc(F)ccc4[nH]3)c2)cc1`, the inhibition stood at 1.08%.
`CN(C)CCCSc1ccccc1NC(=O)C=Cc1ccccc1`: the inhibition came out at 7.21%.
The same measure, in the same setting: the same measure for `CS(=O)(=O)Nc1cccc(-c2cnc3[nH]cc(-c4ccc(C(=O)O)cc4)c3c2)c1`: 0.36%; for `O=C(N[C@@H](Cc1ccccc1)C(=O)NCCN1CCCC1)c1ccc(O)c(-c2ccc(Cl)c(Cl)c2)c1`: 3.32%; for `COCCNC(=O)c1ccc(OC2CCN(Cc3ccc(F)c(F)c3)CC2)c(Cl)c1`: 1.83%.
Still for that read-out and setting: the same measure for `CCCCN1CCN(CCCNc2c3ccccc3nc3ccccc23)CC1`: 80%; for `COc1ccccc1NC(=O)Nc1cccc(-c2ccc(-c3nc4cc(C(F)(F)F)ccc4[nH]3)cc2)c1`: 2.07%; for `CCNC(=O)c1cc(S(=O)(=O)N2CCN(c3ccccn3)CC2)cs1`: -0.21%.
`COc1ccc2nccc([C@@H](O)CN3CCC(NCc4ccc(OC)c(NC=O)c4)CC3)c2c1`: the inhibition is 4.05%.
On the same count and under the same terms, the same measure for `NCC1CCCN1Cc1ccc(-c2ccc(-c3nc4cc(F)ccc4[nH]3)cc2)cc1` (stereo not given): 5.64%; for `Cc1cccc2nc(-c3ccc(-c4cccc(CNCCCNS(C)(=O)=O)c4)cc3)[nH]c12`: 0.24%; for `O=C(/C=C/c1ccc2ccccc2c1)NCCCCCN1CCC(c2c[nH]c3ccccc23)CC1`: 5.66%.
Regarding `CC(Oc1ccc(NC(=O)c2cccs2)cc1)C(=O)c1ccc(Cl)cc1` (stereo not given), the inhibition was determined as 10%.
On the same count and under the same terms, the same measure for `CN1CCN(CCCN(Cc2cccc(-c3ccc(CNC4CCCC4)cc3)c2)C(=O)CCC2CCCC2)CC1`: 8.03%; for `CC(=NNC(S)=Nc1ccccc1Cl)c1ccccn1`: 19.6%.
In the case of `O=C(Nc1cccc(-c2ccc(NCCCN3CCCC3)nc2)c1)c1ccccc1`, the inhibition was 6.59%.
As to `CCOc1ncccc1CN1CCC(N2CCc3cc(NC(=O)c4ccco4)ccc32)C1` (stereo not given), the inhibition was -0.71%.
For the compound `O=[N+]([O-])c1ccccc1/C=N/Nc1ccnc2ccc(C(F)(F)F)cc12`, the inhibition worked out at 2.42%.
For `O=C(Nc1cccc(CN2CCCN(Cc3ccc4c(c3)OCO4)CC2)c1)c1cc2ccccc2s1`, the inhibition was -0.3%.
The same measure, in the same setting: to `CCOC(=O)[C@H](Cc1cccc2ccccc12)NC(=O)[C@H](CCC(=O)OC(C)(C)C)NC(=O)c1ccc(N(C)Cc2cnc3nc(N)nc(N)c3n2)cc1` belongs 4.12%; to `FC(F)(F)c1cccc(CNCC2CCN(Cc3ccc4c(c3)OCO4)CC2)c1`, 12.1%; to `CNS(=O)(=O)c1ccc2c(c1)nc(C1CCN(CC3CCC(NC(=O)/C=C/c4ccc(Cl)c(Cl)c4)CC3)CC1)n2C` (stereo not given), 10.9%.
Take `Cc1cc(C)c(O)c(-c2cc(C(=O)Nc3ccc(S(=O)(=O)N4CC(C)OC(C)C4)cc3)[nH]n2)c1` (stereo not given): the inhibition was 1.95%.
On the same count and under the same terms, the same measure for `Nc1ncc(-c2ccc3nccc(-c4ccncc4)c3c2)cc1S(=O)(=O)N1CCOCC1`: 3.05%; for `CCc1ccc(C(=O)NC(=O)c2ccccc2O)cc1`: 3.45%.
For the compound `Cc1cc(CN2CC[C@H](NC(=O)c3ccc(Cl)c(Cl)c3)C2)ccc1OC1CCN(C)C1` (stereo not given in full), the inhibition was found to be 0.72%.
On to `CC1CCCCC1N(C)C1CCN(CCCNC(=O)C=Cc2ccc(Cl)cc2Cl)CC1` (stereo not given), for which the inhibition was -1.99%.
For the compound `CCOc1ccc2[nH]c(C)cc(=NN=Cc3ccc(Cl)cc3)c2c1`, the inhibition amounted to 0.45%.
On the same count and under the same terms, the same measure for `O=C(Nc1ccc(OC2CCN(Cc3ccco3)C2)c(Cl)c1)c1ccc2ncccc2c1` (stereo not given): -3.49%.

Broadly, the inhibition is the change of the read-out against control, counted positive when it falls.
